# Measurements taken from PubChem BioAssay AID488922 (Johns Hopkins Ion Channel Center, 2010).
# Out of some 310,000 compounds screened, about 3,800 (1.2%) were called active.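 The calls were made as follows: active = ratio B-score over 3 SD below the library mean, with starting fluorescence within 5 SD of its mean; inactive = the rest, inconclusive results apart.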 Many of the other results were omitted from the sample, so actives are more common in it than they were.
# Molecular target: Potassium channel subfamily K member 9 (Homo sapiens) (UniProt Q9NPC2)
# Assay: blockers of human TASK-3 (KCNK9) channel – HEK293 cells, thallium flux, primary screen (AID 488922);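 as to B-score: negative B-score means less thallium flux so channel inhibition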
# Conditions: HEK293 KCNK9, FluxOR thallium flux fluorescence, at 10 µM; active compounds read low
# Potassium channel subfamily K member 9 (Homo sapiens), sequence (Q9NPC2 whole entry, looked up): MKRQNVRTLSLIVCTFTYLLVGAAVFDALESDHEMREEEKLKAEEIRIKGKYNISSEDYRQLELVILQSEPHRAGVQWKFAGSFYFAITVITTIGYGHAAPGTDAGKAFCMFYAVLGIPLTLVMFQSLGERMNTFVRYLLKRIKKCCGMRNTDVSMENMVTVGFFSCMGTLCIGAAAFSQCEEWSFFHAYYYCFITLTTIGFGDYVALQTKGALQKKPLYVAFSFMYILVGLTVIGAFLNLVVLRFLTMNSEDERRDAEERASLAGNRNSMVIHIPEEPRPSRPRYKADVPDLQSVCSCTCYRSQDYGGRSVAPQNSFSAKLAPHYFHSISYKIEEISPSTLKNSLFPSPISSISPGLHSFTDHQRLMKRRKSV
row,SMILES,B-score
1,COC(=O)CSc1nc2ccccc2c(=O)n1Cc1ccccc1,inactive
2,Cc1c(C(C)(C)O)[nH]c2ccc(C#N)cc12,inactive
3,Cc1c(C(=O)NCC2CCCO2)sc2nc(-c3ccccc3)cn12 (stereo not given),inactive
4,Cc1c(OC(C)C(=O)N[C@@H](Cc2ccccc2)C(=O)O)ccc2c3c(c(=O)oc12)CCCC3 (stereo not given in full),inactive
5,COc1cccc(CNCCc2c[nH]c3ccccc23)c1OCc1ccccc1F,-8.25 (active)
6,O=C(Nc1ccc2c(c1)OCO2)c1sc2cc(Cl)ccc2c1Cl,inactive
7,Cc1ccccc1-c1nc(CS(=O)(=O)CC(=O)NC(C)c2ccccc2)c(C)o1 (stereo not given),inactive
8,CC(C)CC(=O)Nc1ccc(Cc2ccncc2)cc1,inactive
9,CN(c1ccc(OCC(=O)O)cc1)S(=O)(=O)c1ccc2ccccc2c1,inactive
10,Cc1ccc(C2=Nc3c(ccc4ccccc34)C(c3ccncc3)=NN2)cc1,-10.7 (active)
11,O=C(O)CSc1c2c(nc3cc(C(=O)Nc4cccc(C(F)(F)F)c4)ccc13)CCCC2,inactive
12,CCOc1ccc(N(C)Cc2cc(=O)oc3ccc(OC)cc23)cc1,inactive
13,Cc1nn(CC(=O)Nc2nc3ccccc3s2)c(C)c1[N+](=O)[O-],-10.4 (active)
14,O=C(CN1CCCCCC1)Nc1ccc(S(=O)(=O)N2CCCCC2)cc1,inactive
15,Cc1cc(=O)[nH]c(N/N=C/c2c(C)nn(-c3ccccc3Cl)c2Cl)n1,-6.92 (active)
16,CCN(c1ccccc1)S(=O)(=O)c1cc2c(cc1C)n(C)c(=O)c(=O)n2C,inactive
17,Cc1ccc(-n2c(SCC(=O)Nc3ncc(Cl)cc3Cl)nc3ccccc32)cc1,inactive
18,C=C(Br)CN1CCN(CC(=C)Br)CC1,inactive
19,COc1ccc(OC)c(C(=O)c2coc3ccc(O)c(CN4CCOCC4)c23)c1,inactive
20,CCCC(=O)Nc1ccccc1N1CCN(C(=O)c2ccccc2)CC1,inactive
21,Cc1cc(C)nc(NS(=O)(=O)c2ccc(N3C(=O)C4CCCCC4C3=O)cc2)n1 (stereo not given),inactive
22,CC1(C)CC(=O)CC2(C1)NCC(c1ccccc1Cl)c1c2[nH]c2ccccc12 (stereo not given),-14.9 (active)
23,Oc1ccc(/C=N/N(Cc2ccccc2)c2ccccc2)cc1,-7.55 (active)
24,CC1Cc2ccccc2N1S(=O)(=O)c1c(N)n(C)c(=O)n(C)c1=O (stereo not given),inactive

row,SMILES,B-score
1,Nc1c(-c2ccccc2)nnn1Cc1ccccc1,inactive
2,O=C(NCc1ccccc1)c1onc(CSc2ccncc2)c1C(=O)NCc1ccccc1,inactive
3,COc1cccc(-c2ccc(SCC(=O)N3CCN(c4ccccc4)CC3)nn2)c1,inactive
4,COc1ccc(C(C)=O)cc1COc1ccc(Cl)c(C)c1,-10.5 (active)
5,O=C(CSc1ccccc1)Nc1cc(Cl)ccc1Oc1ccccc1,-8.08 (active)
6,CCCCCCCC(=O)NC(Nc1ccccc1OC)C(Cl)(Cl)Cl (stereo not given),inactive
7,CC(NCC(=O)Nc1cc(Cl)cc(Cl)c1)c1ccccc1 (stereo not given),inactive
8,CN(C)S(=O)(=O)c1cccc(NC(=O)Cc2ccsc2)c1,inactive
9,CCOC(=O)c1c(NC(=O)CNC2CCCc3ccccc32)sc(C(N)=O)c1C (stereo not given),inactive
10,O=C(C1CC1)N1CCN=C1SCc1ccc(Cl)cc1,inactive
11,O=C(CN1C(=O)S/C(=C\c2ccccc2F)C1=O)NCCCn1ccnc1,inactive
12,Cc1ccc(CCNC(=O)c2ccc3nc4ccccc4c(=O)n3c2)cc1,inactive
13,COCCNc1cc(-c2ccccc2)nc2cc(-c3cccc(F)c3)nn12,-9.68 (active)
14,COc1cccc(OC)c1C(=O)Nc1nnc(C(C)C)s1,inactive
15,CC(=O)c1ccccc1OCc1ccc(C(=O)c2ccccc2)cc1,-6.64 (active)
16,O=C(Nc1c2c(nc3ccccc13)CCCC2)c1ccccc1Br,inactive
17,COc1ccc(COC(=O)NC(C(=O)O)c2ccccc2)cc1 (stereo not given),inactive
18,Cc1cccc2cc(CN(Cc3nnnn3Cc3ccccc3)C3CCCC3)c(=O)[nH]c12,-11.5 (active)
19,CC1(C)CC(N2CCN(C(c3ccccc3)c3ccccc3)CC2)=CC(=[N+]2CCCCC2)C1,-17.2 (active)
20,COc1ccc(OCCCC(=O)NCCc2ccccc2)cc1,inactive
21,COc1cccc(COc2ccc(N(C)S(=O)(=O)c3ccccc3)cc2)c1,-14.1 (active)
22,O=C(COc1ccc(F)cc1)N(CC1=CCS(=O)(=O)C1)c1ccccc1,inactive
23,O=C1CCN(Cc2ccc([N+](=O)[O-])cc2)CCN1[C@H](CO)Cc1ccccc1,inactive
24,O=C(NCC1CCCO1)c1cc2c([nH]c3ccccc32)c(-c2ccc(F)cc2)n1 (stereo not given),inactive

row,SMILES,B-score
1,Cc1cs/c(=N\N=C\c2ccc(O)cc2)n1Cc1ccco1,-6.66 (active)
2,COc1ccc2cc(CCl)c(Cl)nc2c1,inactive
3,Cc1ccc(CNC(=O)CCS(=O)(=O)c2ccc3c(c2)CC(C)N3C(=O)C2CC2)o1 (stereo not given),inactive
4,Cc1[nH]nc(SCC(=O)NCC(C)C)c1[N+](=O)[O-],inactive
5,C=CCn1c(SCC(=O)NC)nnc1C12CC3CC(CC(C3)C1)C2,inactive
6,COc1ccc(OCC(=O)Nc2ccc(NC(=O)c3ccco3)c(C)c2)cc1,inactive
7,CNC1(c2nnnn2-c2c(C)cccc2C)CCOC(C)(C)C1 (stereo not given),inactive
8,COc1cc(C)nc(N2CCCC(C(=O)NCC(C)C)C2)n1 (stereo not given),inactive
9,Clc1ccc(-c2ncc3ccccn23)c(Cl)c1,inactive
10,COc1ccc(C2CC(c3cccs3)=NN2c2ccc(F)cc2)cc1OC (stereo not given),-7.88 (active)
11,Cc1ccc(OCC(=O)Nc2ccc(NC(=O)c3cccs3)cc2)c(C)c1,inactive
12,Cc1noc(C)c1/C=N/Nc1ccc2ccccc2n1,inactive
13,COc1ccc(C2Nc3ccccc3C(=O)N2c2ccc(F)cc2)cc1Cn1nnc2ccccc21 (stereo not given),inactive
14,O=C(NNc1c2ccccc2nc2ccccc12)c1cc2ccccc2cc1O,-7.49 (active)
15,COc1ccc(C(=O)NC2(C(F)(F)F)NC(=O)N(CCCc3ccccc3)C2=O)c(OC)c1OC (stereo not given),inactive
16,CNS(=O)(=O)c1cccc(C(=O)NCC2CCCCC2)c1,inactive
17,COc1ccccc1N1N=C(c2cccs2)CC1c1ccccc1 (stereo not given),inactive
18,CN1C(=O)/C(=C/C=C2\SCCN2C)OC1=S,inactive
19,COc1ccccc1C1C(C#N)=C(N)Oc2c1c(-c1ccccc1)nn2-c1ccccc1 (stereo not given),inactive
20,CN=C1SC(CC(=O)Nc2ccc(C(=O)O)cc2)C(=O)N1C (stereo not given),inactive
21,CC12CCC(C(=O)N(c3cccc(Cl)c3)C1=O)C2(C)C (stereo not given),inactive
22,CCOCCCNC(=O)Cc1cc(=O)[nH]c(=O)[nH]1,inactive
